Test results as given in the OligoGym collection.

molecular target: C14orf109; experiment: pooled miR-30 sensor sort-seq; sequence = guide strand; conditions: shRNA
Also: reference of the scale not given here.

With TACAATCCCACTCCAATCCATC as the sequence, how does the sensor-assay potency score (higher = more potent) read?
Its sensor-assay potency score (higher = more potent) is -0.538.

ATAACTGCCAAGCATATAGGGA was tested. Which sensor-assay potency score (higher = more potent) did it give?
The sensor-assay potency score (higher = more potent) was -0.701.

ATGCTCTGTGCAATGGTCCCGA was tested. Which sensor-assay potency score (higher = more potent) did it give?
The sensor-assay potency score (higher = more potent) was -0.872.

How did the sensor-assay potency score (higher = more potent) turn out when ATAGGAACAAAAACATCTGTAA was run?
Its sensor-assay potency score (higher = more potent) is -0.255.

TTAAAGAGTCACTCAGCTCTGA was tested. Which sensor-assay potency score (higher = more potent) did it give?
The sensor-assay potency score (higher = more potent) was 0.487.

Which sensor-assay potency score (higher = more potent) does the source give for TTCATCATTCTCCATGCTCTGT here?
Its sensor-assay potency score (higher = more potent) is -0.667.

Which sensor-assay potency score (higher = more potent) does the source give for TTCAAGGAGTGTGTCCATGTGG here?
The sensor-assay potency score (higher = more potent) was -0.159.

With TAACTGCCAAGCATATAGGGAT as the sequence, how does the sensor-assay potency score (higher = more potent) read?
The sensor-assay potency score (higher = more potent) was -0.363.

With AAACATAGTAAAATGCTGCTGC as the sequence, how does the sensor-assay potency score (higher = more potent) read?
The sensor-assay potency score (higher = more potent) was 0.701.

AAAAATAACTGTCCACACCCAA was tested. Which sensor-assay potency score (higher = more potent) did it give?
Its sensor-assay potency score (higher = more potent) is -0.714.

Which sensor-assay potency score (higher = more potent) does the source give for AAAATAACTGTCCACACCCAAA here?
Its sensor-assay potency score (higher = more potent) is -1.6.

With TTGCAAATAACTGCCAAGCATA as the sequence, how does the sensor-assay potency score (higher = more potent) read?
The sensor-assay potency score (higher = more potent) was -1.38.

molecular target: C14orf149; experiment: as above; conditions: shRNA

Which sensor-assay potency score (higher = more potent) does the source give for TCTATTATAAAGCTTGCTGTAC here?
The sensor-assay potency score (higher = more potent) was -0.349.

TAATTTAGAGAAAACAGTCCTT was tested. Which sensor-assay potency score (higher = more potent) did it give?
Its sensor-assay potency score (higher = more potent) is 0.523.

TTATAAAGCTTGCTGTACCCGT was tested. Which sensor-assay potency score (higher = more potent) did it give?
The sensor-assay potency score (higher = more potent) was 0.0873.

How did the sensor-assay potency score (higher = more potent) turn out when TAAAATCACCACATTTCGCTTC was run?
The sensor-assay potency score (higher = more potent) was 0.352.

How did the sensor-assay potency score (higher = more potent) turn out when TCTTCTATTATAAAGCTTGCTG was run?
The sensor-assay potency score (higher = more potent) was -0.472.

For TATAAGCATCTTTTCCATCTGT, which sensor-assay potency score (higher = more potent) is on record?
The sensor-assay potency score (higher = more potent) was 0.316.

With TTCCCTGTGAATACTGAGCCAG as the sequence, how does the sensor-assay potency score (higher = more potent) read?
The sensor-assay potency score (higher = more potent) was -0.697.

TAAACTGAGCTTTCACTGCCTC was tested. Which sensor-assay potency score (higher = more potent) did it give?
Its sensor-assay potency score (higher = more potent) is -0.0059.

TTCTATTATAAAGCTTGCTGTA was tested. Which sensor-assay potency score (higher = more potent) did it give?
The sensor-assay potency score (higher = more potent) was -1.15.
